Experimental data published in PubChem BioAssay (EPA / NIEHS).
The source made the active and inactive calls. Rule for the calls: active = hit-call score of the fitted dose curve at least 0.9, where 1 is the maximum; inactive = score below 0.9.

Legend:
[1] = BSK_3C_SRB: Viability Assessment in the BioMAP Diversity Plus: 3C Assay (AID 2283023); settings: primary human endothelial cells (HUVEC);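 note: fitted both ways against DMSO so a hit may be signal rise or drop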
Summary of the method: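 Human umbilical vein endothelial cells in the 3C system, treated 24 h. Total protein measured by 0.1% sulforhodamine B staining after 10% TCA fixation, read at 560 nm; bidirectional fit versus DMSO.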

[2] = read-out: Matrix Metallopeptidase 1 (MMP1), MMP1 (gene 4312); test: BSK_BE3C_MMP1: BioMAP Diversity Plus: BE3C Assay for Matrix Metallopeptidase 1 (MMP1) Biomarker Activity (AID 2283024); settings: primary human bronchial epithelial cells; actives raise or lower the signal
Summary of the method: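 MMP1 signal, measured by ELISA after a 24 h chemical exposure of human primary bronchial epithelial cells, is analysed with bidirectional fitting using DMSO as negative control.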

[3] = BSK_3C_Vis: BioMAP Diversity Plus: 3C Assay for Morphology Visualization (AID 2283025); settings: primary human endothelial cells (HUVEC);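 note: fitted both ways so gain or loss versus DMSO counts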
Summary of the method: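 Morphology read by light microscopy serves as a background control for the multiplexed 3C assay in human umbilical vein endothelial cells, taken 24 h after dosing, with DMSO as the negative control and bidirectional curve fitting.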

[4] = read-out: Pselectin, SELP (gene 6403); test: BSK_4H_Pselectin: BioMAP Diversity Plus: 4H Assay for Pselectin Biomarker Activity (AID 2283026); settings: primary human endothelial cells (HUVEC); actives raise or lower the signal
Summary of the method: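 Endothelial primary cells (human umbilical vein) are dosed, incubated 24 h, and assayed for surface P-selectin by ELISA; responses in either direction are fitted relative to the DMSO negative control.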

[5] = BSK_4H_SRB: Viability Assessment in the BioMAP Diversity Plus: 4H Assay (AID 2283027); settings: primary human endothelial cells (HUVEC);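 note: cells exposed to compound for 24 h before staining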;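 for AC50: curves fitted both ways versus DMSO so AC50 may be loss or gain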
Summary of the method: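 Cytotoxicity readout: sulforhodamine B (0.1%) staining of total protein after 10% TCA fixation, measured at 560 nm in human umbilical vein endothelium at 24 h. DMSO set the baseline; fitting was bidirectional.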

[6] = read-out: Urokinase-type plasminogen activator receptor (uPAR), PLAUR (gene 5329); test: BSK_4H_uPAR: BioMAP Diversity Plus: 4H Assay for Urokinase-type plasminogen activator receptor (uPAR) Biomarker Activity (AID 2283030); settings: primary human endothelial cells (HUVEC); actives raise or lower the signal
Summary of the method: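 Human umbilical vein endothelial cells in the 4H system, 24 h after chemical dosing. Cell-surface uPAR measured by ELISA, fitted in both directions versus DMSO; cytotoxicity checked by SRB total protein in parallel cultures.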

[7] = read-out: Vascular endothelial growth factor receptor 2 (Homo sapiens) (UniProt P35968); test: BSK_4H_VEGFRII: BioMAP Diversity Plus: 4H Assay for Vascular endothelial growth factor receptor 2 (VEGFR2) Biomarker Activity (AID 2283031); settings: primary human endothelial cells (HUVEC); actives raise or lower the signal
Summary of the method: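 Primary human umbilical vein endothelial cells (4H system), 24 h exposure; cell-surface VEGFR2 measured by ELISA. Bidirectional fitting versus DMSO; cytotoxicity checked in parallel by SRB total-protein staining.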

[8] = read-out: Human Leukocyte Antigen - DR isotype (HLADR), HLA-DRA (gene 3122); test: BSK_BE3C_HLADR: BioMAP Diversity Plus: BE3C Assay for Human Leukocyte Antigen - DR isotype (HLADR) Biomarker Activity (AID 2283032); settings: primary human bronchial epithelial cells; actives raise or lower the signal
Summary of the method: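 Chemicals are dosed onto BE3C bronchial epithelial cultures of human origin and left 24 h. HLA-DR is then measured by ELISA, and the endpoint is fitted in both directions using DMSO as the activity baseline.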

[9] = BSK_BE3C_SRB: Viability Assessment in the BioMAP Diversity Plus: BE3C Assay (AID 2283028); settings: primary human bronchial epithelial cells;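 for AC50: fitted both ways so AC50 may mark signal gain or loss versus DMSO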
Summary of the method: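 Human bronchial epithelial primary cells in confluent culture, 24 h after chemical dosing; total protein by 0.1% SRB staining after 10% TCA fixation, read at 560 nm. Bidirectional fitting versus DMSO baseline.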

[10] = read-out: Thrombomodulin, THBD (gene 7056); test: BSK_3C_Thrombomodulin: BioMAP Diversity Plus: 3C Assay for Thrombomodulin Biomarker Activity (AID 2283029); settings: primary human endothelial cells (HUVEC); actives raise or lower the signal
Summary of the method: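 Endothelial cells from umbilical vein are dosed with test chemical and incubated 24 h. Thrombomodulin is then quantified by ELISA, with DMSO serving as negative control and activity baseline.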

Measured: AC50

CC(=O)c1ccccc1
not listed: [9] | [10]
inactive: all other assays above

CC(C)c1nnc2ccc(-c3ocnc3-c3cc(F)ccc3F)cn12
active: [1] 0.61 µM | [2] 1.05 µM
not listed: [9] | [10]
inactive: all other assays above

Cc1nccn1-c1ccc(Sc2cccc(C3(C(N)=O)CCOCC3)c2)cc1
active: [1] 9.18 µM | [2] 8.1 µM | [8] 12.8 µM
not listed: [4] | [10]
inactive: all other assays above

c1ccc2ncccc2c1
not listed: [4] | [10]
inactive: all other assays above

C[C@@H](Oc1ccc(CNC(=O)c2cccnc2Oc2ccc3c(c2)OCO3)c(F)c1)C(=O)O
not listed: [4]
inactive: all other assays above

CCCc1ccccc1
not listed: [9] | [10]
inactive: all other assays above

NC(N)=O
not listed: [4]
inactive: all other assays above

CCCOc1ccc(S(=O)(=O)N2CCN(CC)CC2)cc1-c1nc2c(CC)n(Cc3ccccn3)nc2c(=O)[nH]1
not listed: [4]
inactive: all other assays above

OC[C@H]1O[C@@H]2O[C@H]3[C@H](O)[C@@H](O)[C@@H](O[C@H]4[C@H](O)[C@@H](O)[C@@H](O[C@H]5[C@H](O)[C@@H](O)[C@@H](O[C@H]6[C@H](O)[C@@H](O)[C@@H](O[C@H]7[C@H](O)[C@@H](O)[C@@H](O[C@H]1[C@H](O)[C@H]2O)O[C@@H]7CO)O[C@@H]6CO)O[C@@H]5CO)O[C@@H]4CO)O[C@@H]3CO
not listed: [9] | [10]
inactive: all other assays above

NC(=O)N1c2ccccc2C=Cc2ccccc21
not listed: [4]
inactive: all other assays above

NC(=O)NN=Cc1ccc([N+](=O)[O-])o1
not listed: [4] | [10]
inactive: all other assays above

CCc1cccc(CC)c1N
not listed: [4] | [10]
inactive: all other assays above

COc1cc(C(C)C)c2c(c1)S(=O)(=O)N(COc1cc(=O)n3cccc(OCCN4CCCCC4)c3n1)C2=O
active: [9] 8.23 µM | [6] 4.05 µM | [8] 6.88 µM
not listed: [4]
inactive: all other assays above

CCCCOC(=O)c1ccccc1
not listed: [4]
inactive: all other assays above

OCc1ccccc1
not listed: [9] | [10]
inactive: all other assays above

CCCCCOC(C)=O
not listed: [4]
inactive: all other assays above

CCCCN1C(=O)[C@@H]([C@H](O)C2CCCCC2)NC(=O)C12CCN(Cc1ccc(Oc3ccc(C(=O)O)cc3)cc1)CC2
inactive: [2] | [10] | [7] | [8]
active: [1] 27.3 µM | [3] 39 µM | [5] 23.6 µM | [6] 20 µM

OCCOCCOCCO
not listed: [4] | [9]
inactive: all other assays above

c1ccc(C(O[C@@H]2CCCN(CCc3ccc4c(c3)OCO4)C2)c2ccccc2)cc1
active: [1] 25.2 µM | [2] 26.8 µM | [3] 9.8 µM | [5] 25.4 µM | [6] 15.5 µM | [8] 20 µM
inactive: [7]

OCCC(F)(F)C(F)(F)C(F)(F)C(F)(F)F
not listed: [3] | [9] | [10]
inactive: all other assays above

C=CN1CCCC1=O
not listed: [4] | [9] | [10]
inactive: all other assays above
